In the library only some 3.3% were active in any assay of this set; here they are far more common.
AmpC inh no detg: blocks E. coli AmpC beta-lactamase in detergent-free assay. P00811. Potency, µM (highest dose often 57.1 µM), for the others: top-dose activity change, negative = inhibition, actives largely listed as inhibitors. 330,000 tested, 0.52% active. AID 485341. AmpC nitrocefin hydrolysis, absorbance 480 nm, 0.0001% Triton;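 further: plate controls were no compound for no effect and no enzyme for full effect; nearly all actives have a fitted effect of over 20% in size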
Target sequence (P00811 whole entry, looked up): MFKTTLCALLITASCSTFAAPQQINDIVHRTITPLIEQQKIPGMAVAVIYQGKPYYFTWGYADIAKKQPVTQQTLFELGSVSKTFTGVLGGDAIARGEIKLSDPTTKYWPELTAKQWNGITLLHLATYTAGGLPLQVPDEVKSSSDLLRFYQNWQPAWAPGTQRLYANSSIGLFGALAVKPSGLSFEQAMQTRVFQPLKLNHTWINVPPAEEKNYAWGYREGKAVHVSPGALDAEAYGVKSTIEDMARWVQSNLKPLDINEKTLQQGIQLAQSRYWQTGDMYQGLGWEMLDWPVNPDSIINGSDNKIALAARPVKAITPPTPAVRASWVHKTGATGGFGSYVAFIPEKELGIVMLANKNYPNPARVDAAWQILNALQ
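20 mM phosphate pH 7.0 + 0.01% (detergent screen) or 0.0001% Triton X-100; 5.3 nM AmpC reagent; cpd preinc 15 min RT; nitrocefin (800 uM stock) to start; A480 q20 s × 4 min; Activity was normalised to no-enzyme and no-compound control wells.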
AmpC detergent: inhibitors of E. coli AmpC beta-lactamase with detergent | AID 485294 | P00811 | Potency, µM (titrated, usually from 114 µM), for inactives: top-dose activity change, negative = inhibition, hits mostly inhibitors | 370,000 tested, 0.041% active | AmpC hydrolysis of nitrocefin, absorbance 480 nm, 0.01% Triton;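 further: 0% = no-compound wells and -100% = no-enzyme wells; nearly all actives have a fitted effect of over 25% in size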
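20 mM phosphate pH 7.0 + 0.01% (detergent screen) or 0.0001% Triton X-100; 5.3 nM AmpC reagent; cpd preinc 15 min RT; nitrocefin (800 uM stock) to start; A480 q20 s × 4 min; Activity was normalised to no-enzyme and no-compound control wells.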
Sm TGR block: S. mansoni TGR enzyme inhibition; Q962Y6; purified TGR, DTNB reduction, TNB absorbance 405 nm; Potency, µM (highest dose often 114 µM), without a hit: top-dose activity change, negative = inhibition, most hits filed as inhibitors; 360,000 tested, 3% active; further: nearly all actives have a fitted effect of over 60% in size
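Kinetic colorimetric format: TGR-catalysed, NADPH-driven DTNB reduction monitored via TNB absorbance. Enzyme dispensed at 20 nM; compound exposure 15 min at room temperature before reaction start.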
Starred values were filed as active, the others as inactive; u = inconclusive; x = no result given. The call rests on the fitted dose curve; in most records, active means well fitted curve in the direction sought with a large enough effect; inconclusive means small, poorly fitted or top-dose-only effect, or another doubt; inactive means no such curve, though single readings can be large; an effect the other way counts as inactive or inconclusive. Unless noted, on the % scale 0 is the no-effect control and ±100 the full control effect; potency means the concentration at half of the fitted maximal effect.

SMILES | AmpC inh no detg | AmpC detergent | Sm TGR block
O=C(c1ccc(N2CCN(C3CC(=O)N(Cc4cccs4)C3=O)CC2)cc1)c1cccnc1 (configuration not stated) | 123% | 6% | -26%
CCn1c(C(=O)N2CCCC(C(=O)NCCCOC)C2)cc2sccc21 (configuration not stated) | x | 2% | -2%
Cc1ccc2cc(/C=N/NC(=O)c3ccccc3O)c(Cl)nc2c1 | -9% | 0% | 1%
Cc1ccc(C2CC(=O)C(C=NCCN3CCN(C(=O)Cc4ccccc4)CC3)=C(O)C2)cc1 (configuration not stated) | 122% | -1% | 22µM*
Cc1cccc(Nc2sc(C(=O)c3ccc(Cl)cc3)c(N)c2C(N)=O)c1 | x | -4% | -12%
CCOC(=O)NC(N(O)c1cccc(Cl)c1)C(Cl)(Cl)Cl (configuration not stated) | -16% | 1% | 28µM*
Cc1ccc(CNC(=O)CS(=O)(=O)Cc2nc(-c3ccccc3C)oc2C)cc1 | x | -2% | 2%
Cc1ccc(C(=O)N2CCN(Cc3ccccc3)CC2)o1 | 1% | -6% | -14%
Cc1ccc(-c2nn(CC(=O)Nc3cccc(C(F)(F)F)c3)c(=O)c3ccccc23)cc1 | x | 15% | 6%
CN(C)c1ccc(C2C3C(=O)N(c4ccc(C(=O)O)cc4)C(=O)C3ON2c2ccccc2)cc1 (configuration not stated) | -14% | -1% | -3%
Cc1ccc2nc3cc([N+](=O)[O-])cc([N+](=O)[O-])c3cc2c1 | -31% | u | 2.5µM*
CC(=O)c1cccc(N2C(=O)CN(S(C)(=O)=O)CC2(C)C(=O)NC2CCCC2)c1 (configuration not stated) | x | 16% | 2%
COc1cccc(NC(=O)c2oc3ccccc3c2NC(=O)c2ccc(OC(C)C)cc2)c1 | x | 11% | 5%
O=C(c1ccc(S(=O)(=O)Cc2cc(F)ccc2F)c([N+](=O)[O-])c1)N1CCCC1 | -12% | 0% | u
CCOC(=O)/C(C(C)=O)=C1/OC(=O)c2ccccc21 | -6% | -10% | 11µM*
FC(F)Oc1ccccc1NC(=S)Nc1cccnc1 | -21% | -13% | 22µM*
COc1cccc(CNC(=O)CCc2c(C)c3cc4c(C)coc4c(C)c3oc2=O)c1 | x | 0% | -3%
CC(C)(C)c1nc(S(=O)(=O)c2ccc(Cl)cc2)c(N2CCOCC2)o1 | -8% | 4% | 8.9µM*
O=C(CN1CCSc2ccccc21)N1CCCCC1 | x | 18% | 2%
O=C(O)Cc1sc(N/N=C\c2ccncc2)nc1-c1ccccc1 | -19% | 4% | 0.25µM*
CCc1ccc(/C=C2/C(=O)N(CC)C(=S)N2C)s1 | -25% | -8% | -1%
COc1cc(NS(=O)(=O)c2ccc(NC(=S)NC(=O)c3sc4ccccc4c3Cl)cc2)ncn1 | -14% | -12% | 3%
O=C(CSc1nnc(NC(=O)C2CC(=O)N(c3ccccc3)C2)s1)NCC1CCCO1 (configuration not stated) | -21% | 2% | -20%
Cc1cc(Nc2ccc(O)cc2)ccc1N | -22% | 5% | 2µM*
COc1ccc(OC)c(NC(=O)N2c3ccccc3Sc3ccccc32)c1 | x | -1% | 8%
SMILES | AmpC inh no detg | AmpC detergent | Sm TGR block
Cc1cc(C)n(-c2nc(C)c(C)c(=O)n2CC(=O)Nc2cccc([N+](=O)[O-])c2)n1 | x | 2% | 5%
Oc1c(C(c2ccccc2F)N2CCC3(CC2)OCCO3)sc2nc(-c3ccco3)nn12 (configuration not stated) | x | 2% | 15%
COc1cccc(-c2cc(C(=O)Nc3ccc(F)cc3)[nH]n2)c1 | x | 10% | 6%
CC[N+](C)(CC)CCOC(=O)C(O)(c1ccccc1)C1CCCCC1 (configuration not stated) | 15% | 4% | 8%
COc1ccc(S(=O)(=O)Cc2ccc(C(=O)N3CCN(c4ccccn4)CC3)o2)cc1 | 6% | -6% | 0%
CN(C)CCC=C1c2ccccc2C=Cc2ccccc21 | 8% | -8% | 25µM*
Cc1nc(SCC(=O)Nc2ccccc2Cl)cc(-c2ccccc2)n1 | x | -3% | 3%
O=C(COC(=O)c1ccc(Br)o1)Nc1nc2ccccc2s1 | -39% | 1% | 0%
COc1cc(NS(=O)(=O)c2ccc(NC(=S)NC(=O)CC(C)C)cc2)nc(OC)n1 | -39% | u | u
Cc1ccccc1-c1nc(CS(=O)(=O)CC(=O)N2CCOCC2)c(C)o1 | 30% | 2% | 16µM*
Cc1nn(Cc2ccc(Cl)c(Cl)c2)c(C)c1NC(=O)c1cc(-c2ccco2)on1 | 0% | -1% | 45µM*
CC(C)[C@H](CN(N=O)[C@@H](Cc1ccccc1)CN(C)N=O)N(CCc1ccccc1)N=O | -2% | 6% | 29%
COc1cc(C2Nc3c(F)cccc3C3C=CCC32)cc(Br)c1OC (configuration not stated) | -32% | -1% | 20µM*
COC(=O)c1scc(-c2ccc(C)cc2)c1S(=O)(=O)N1CCN(c2ccccc2F)CC1 | x | -3% | -3%
Cc1csc(=O)n1CC(=O)OCc1nnc(-c2ccc([N+](=O)[O-])cc2)o1 | -17% | -7% | 2%
Cc1cc(C)c2[nH]c(=O)c(C(c3nnnn3CC3CCCO3)N3CCC(C)CC3)cc2c1 (configuration not stated) | 71% | u | 14µM*
O=c1oc2ccccc2c(O)c1CN1CCCCC1 | -21% | u | -18%
Cc1nn(CCCC(=O)NCc2cccc(Cl)c2)c(=O)c2c1sc1ccccc12 | x | 16% | -5%
COc1cc(NS(=O)(=O)c2ccc(NC(=S)NC(=O)C3CCCC3)cc2)nc(OC)n1 | 16µM* | -1% | 46%
COc1ccc(OCc2cc(-c3ccc(Cl)cc3)no2)cc1 | -23% | u | 1%
Cc1ccsc1/C=C1\C(=O)NC(=S)N(C)C1=O | -27% | 0% | 25µM*
COc1ccc(-n2c(CN3CCC(C)CC3)nc3ccc([N+](=O)[O-])cc3c2=O)c(OC)c1 | -35% | -1% | u
CCOC(=O)C1=C(C)N(C)C(C)=C(C(=O)OCC)C1c1cccnc1 | 271% | u | -11%
Cc1cccc(N(Cc2cc3ccccc3[nH]c2=O)C(=O)c2cccc(Cl)c2)c1 | x | -2% | -3%
Cc1ccc(NC(=S)NCC23C=CC(O2)C2C(=O)N(c4ccc(C)cc4)C(=O)C23)cc1 (configuration not stated) | -30% | 1% | 5µM*
SMILES | AmpC inh no detg | AmpC detergent | Sm TGR block
Cc1ccc2[nH]c(=O)c(C(c3nnnn3CC3CCCO3)N3CCc4ccccc4C3)cc2c1 (configuration not stated) | 2% | u | 25µM*
O=C(CSc1nc2nn(-c3ccccc3)c(=O)c-2c2n1CCCCC2)Nc1ccc(F)cc1F | -11% | -2% | -13%
CN1CCc2c(sc3c2C(=O)NC(c2ccco2)N3)C1 (configuration not stated) | -7% | -10% | -12%
COc1ccccc1NC(=O)N1CC(=O)Nc2sc3c(c2C1c1ccccc1)CCCC3 (configuration not stated) | x | -5% | -7%
CCN1C(=O)[C@H]2[C@@H](c3ccc(-c4ccc(Cl)c(Cl)c4)cc3)N[C@@](C)(C(=O)OC)[C@H]2C1=O | 25% | u | u
C=CCc1cc(/C=C2/NC(=O)NC2=O)cc(OCC)c1O | -13% | 7% | 50µM*
Cc1[nH]c2ccc(Cl)cc2c(=O)c1CN1CCCC1 | 23% | u | 28µM*

High-throughput results deposited in PubChem by National Center for Advancing Translational Sciences (NCATS).
